The list is not random: actives were taken first. Their share in the collection is about 15%.
Pf growth 96h: Primary qHTS for delayed death inhibitors of the malarial parasite plastid, 96 hour incubation | P. falciparum luciferase reporter growth, 96 h | Potency, µM (top dose mostly 28.7 µM), actives largely listed as inhibitors | hit rate 6.9% among 320,000
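Two parasite generations (96 h, 37 C, 5% CO2) of compound exposure in infected erythrocytes (0.05% parasitemia, 2% hematocrit). Luciferase-reporter P. falciparum; decreased luminescence indicates inhibited growth, aimed at apicoplast-acting delayed death.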
HCV inhibitor: qHTS Assay for Inhibitors of Hepatitis C Virus (HCV); AID 651820, 2012; hit rate 3.4% among 340,000; Huh7.5.1 HCVcc-Cre infection, luciferase reporter, 44 h; Potency, µM (doses to about 41.8 µM), most hits filed as inhibitors
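HCVcc-Cre virus at an moi near 0.5 was added right after compound to cells cultured 4 h from seeding (1,000 cells/well). Luciferase activity was determined 44 h later, 15 min after substrate addition at RT.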
HCMV inh: qHTS Assay for inhibitors of the human cytomegalovirus (HCMV); HFF cells, HCMV-luciferase reporter, 72 h; stronger effect = lower value; hit rate 4.5% among 410,000; activity change, negative = inhibition, % at 57.5 µM; AID 1259415, 2018; in the data active means activity change below about -60%; inconclusive means no clear call, values can overlap the other calls; inactive means above about -39%
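After 16 h attachment at 37C, HFF cells received test compound and HCMV-luciferase (1 PFU/cell); reporter luminescence read 72 h later, data normalized against buffer-only and known inhibitor Salinomycin.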
Sm TGR block: qHTS Assay for the Inhibitors of Schistosoma Mansoni Peroxiredoxins; AID 485364, 2010; hit rate 3% among 360,000; purified TGR, DTNB reduction, TNB absorbance 405 nm; Potency, µM (series often up to 114 µM), actives largely listed as inhibitors; further: nearly all actives have a fitted effect of over 60% in size
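TGR 20 nM + NADPH 100 uM (dispensed conc.), cpd preinc 15 min RT; start with NADPH (500 uM addition) then DTNB (15 mM addition). Kinetic TNB absorbance, 405 nm filter. Four-parameter Hill fit across titration.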
SARS PLpro yeast: qHTS of Yeast-based Assay for SARS-CoV PLP. S. cerevisiae expressing SARS-CoV PLpro, growth rescue. Potency, µM (titrated, usually from 32.9 µM), usual class: activators. hit rate 0.19% among 330,000. AID 485353, 2010; calls by dose curve; further: nearly all actives have a fitted effect of over 55% in size
Pf growth 48h: Primary qHTS for delayed death inhibitors of the malarial parasite plastid, 48 hour incubation | Potency, µM (highest dose often 28.7 µM), hits mostly inhibitors | hit rate 5.9% among 310,000 | AID 504832, 2011 | P. falciparum luciferase growth in erythrocytes, 48 h
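In quantitative HTS format, infected erythrocytes bearing luciferase-reporter parasites were treated for a single generation at 37 C. Luminescence after adding detection reagent served as the growth measure.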
Large screens that a line does not name were inactive. Unless noted, the call rests on the fitted dose curve; in most records, active means well fitted curve in the direction sought with a large enough effect; inconclusive means small, poorly fitted or top-dose-only effect, or another doubt; inactive means no such curve, though single readings can be large; an effect the other way counts as inactive or inconclusive.

COc1ccc(C#Cc2ccc3c(c2)O[C@@H](CN(C)C(=O)Nc2cccc(OC)c2)[C@H](C)CN([C@@H](C)CO)S3(=O)=O)cc1	none (no result: Pf growth 96h, HCV inhibitor, Sm TGR block, SARS PLpro yeast, Pf growth 48h)
Cc1nn(Cc2ccccc2)c(C)c1CNC(=O)[C@H](C)N=C1NS(=O)(=O)c2ccccc21	Pf growth 48h inconclusive
CCOC(=O)C1=CN(Cc2cccc(F)c2)S(=O)(=O)N(CC)C1c1ccccc1 (configuration not stated)	HCV inhibitor 0.562µM (no result: Pf growth 96h, Sm TGR block, Pf growth 48h)
CCN(CC)S(=O)(=O)c1ccc(Cl)c(NC(=O)COc2ccc3c(C)cc(=O)oc3c2)c1	none
CC(C)/C=C1\CCc2c([nH]c3ccccc23)C1=O	Pf growth 96h inconclusive, HCMV inh -70.4, Pf growth 48h inconclusive
CCOC(=O)C(=O)Nc1cc(C)nn1-c1nc2ccccc2[nH]1	none
O=C(Nc1ccc(F)c(F)c1)c1ccco1	HCMV inh -78, Pf growth 48h inconclusive
CC1CCN(C(=O)CCl)CC1	Pf growth 96h 5.86µM, HCMV inh inconclusive, Sm TGR block inconclusive, SARS PLpro yeast inconclusive, Pf growth 48h 5.22µM
O=C(CC[C@H]1O[C@@H](n2ccc(=O)[nH]c2=O)[C@H](O)[C@@H]1O)N[C@@H](Cc1ccccc1)C(=O)NCc1ccccc1	none (no result: Pf growth 96h, HCV inhibitor, Sm TGR block, SARS PLpro yeast, Pf growth 48h)
N#CC1=C2SCN(C3CCCCC3)CN2C(=O)CC1c1ccc(Br)cc1 (configuration not stated)	Sm TGR block 10µM (no result: Pf growth 96h, HCV inhibitor, SARS PLpro yeast, Pf growth 48h)
CCOC(=O)c1c(-c2ccc(Br)cc2)csc1NC(=O)c1ccc(C(C)(C)C)cc1	none (no result: Pf growth 96h, HCV inhibitor, SARS PLpro yeast, Pf growth 48h)
CN(C)CC(C(=O)Cc1ccccc1)c1ccccc1 (configuration not stated)	HCMV inh -96.5 (no result: Pf growth 96h, Sm TGR block, SARS PLpro yeast, Pf growth 48h)
C=CCN1c2ccccc2Sc2cnccc21	HCMV inh -68 (no result: Pf growth 96h, HCV inhibitor, Sm TGR block, SARS PLpro yeast, Pf growth 48h)
O=C(Nc1cccc([N+](=O)[O-])c1)c1ccc2ccccc2c1O	HCV inhibitor inconclusive, HCMV inh -80.1
Cc1cc(=O)oc2c3c(cc(OCC(=O)NCc4cccnc4)c12)OC(C)(C)CC3	Pf growth 96h inconclusive, HCV inhibitor inconclusive, Pf growth 48h inconclusive
Cc1ccc(S(=O)(=O)N2CCOCC2)cc1NC(=O)COC(=O)c1ccc(OCc2c(C)noc2C)cc1	Pf growth 96h inconclusive, SARS PLpro yeast inconclusive, Pf growth 48h 13µM
C=CCN=C1N[C@@H](c2ccc(Br)cc2)C(C(=O)OC)=C(C)N1Cc1ccccc1	Pf growth 96h inconclusive, Pf growth 48h inconclusive (no result: HCV inhibitor, HCMV inh)
CC[C@@]1(c2ccccc2)C(=O)N(C(=O)OC)N1C(=O)OC	Sm TGR block 2µM
CC(NS(=O)(=O)c1cccc(Cl)c1F)[C@H](O)c1ccccc1 (some centres not stated)	none (no result: Pf growth 96h, HCV inhibitor, Sm TGR block, SARS PLpro yeast, Pf growth 48h)
CCOC(=O)N1CCN(Cc2cccs2)CC1	none
CC(SCc1ccccc1)C(=O)Nc1ccc(F)cc1 (configuration not stated)	Pf growth 96h inconclusive, HCMV inh inconclusive, Pf growth 48h inconclusive
S=C(NCCc1ccccn1)Nc1cccc(Cl)c1	HCMV inh inconclusive
CCN(CC)c1ccc2cc(S(=O)(=O)c3ccc(Cl)cc3)c(=O)oc2c1	Pf growth 96h 13.1µM, HCMV inh inconclusive, Pf growth 48h inconclusive
COc1c(C)cc(C(=O)C2CCCN(C(=O)CCc3scnc3C)C2)cc1C (configuration not stated)	HCV inhibitor 10µM, HCMV inh -62.1
CC1(C)CC2CC(C)(CN2S(=O)(=O)c2cccc(C(=O)OCC(=O)NC(N)=O)c2)C1 (configuration not stated)	Sm TGR block 15.8µM
Cc1ccccc1-n1nc(C(=O)c2cccs2)cc(-c2nc3ccccc3[nH]2)c1=N	Pf growth 96h inconclusive, HCV inhibitor 10µM, Sm TGR block inconclusive, Pf growth 48h 3.7µM
CCOC(=O)c1c(C)[nH]c(C)c1S(=O)(=O)NCC(=O)Nc1ccc(CC)cc1	none (no result: Pf growth 96h, HCV inhibitor, SARS PLpro yeast, Pf growth 48h)
Cc1cccc(OCC(=O)NNC(=O)CCCCC(=O)NNC(=O)COc2cccc(C)c2)c1	Pf growth 96h inconclusive
C/C(=N\NC(=O)c1ccncc1)c1cccc(NC(=O)c2ccc(C(C)(C)C)cc2)c1	HCV inhibitor 10µM
COCCn1c(C)cc(/C=C(\C#N)C(=O)OCC(=O)Nc2ccc(S(N)(=O)=O)cc2)c1C	Pf growth 96h inconclusive, HCV inhibitor inconclusive, Sm TGR block 40µM
c1ccc(CN2CCN(Cc3ccc4ccccc4c3)CC2)cc1	Pf growth 96h 0.93µM, Pf growth 48h inconclusive
O=C(/C=C/c1ccc(O)cc1)c1ccc(NC2=C(N3CCCCC3)C(=O)c3ccccc3C2=O)cc1	Pf growth 96h 0.17µM, HCV inhibitor 10µM, HCMV inh -99, Sm TGR block 25µM, Pf growth 48h 0.52µM
Cc1cc(=O)c(C(=O)N[C@@H](C(=O)N[C@@H]2C(=O)N3C(C(=O)O)=C(CSc4nnnn4C)CS[C@H]23)c2ccc(O)cc2)c[nH]1	Pf growth 96h inconclusive (no result: HCV inhibitor, HCMV inh, Sm TGR block, SARS PLpro yeast)
CNC(=O)N1c2ccccc2CCc2ccccc21	Pf growth 96h inconclusive, Pf growth 48h inconclusive
CC[C@H](C)C(=O)O[C@H]1C[C@@H](C)C=C2C=C[C@H](C)[C@H](CC[C@@H]3C[C@@H](O)CC(=O)O3)[C@H]21	Pf growth 96h inconclusive, HCMV inh inconclusive, Sm TGR block inconclusive, Pf growth 48h inconclusive
COc1ccc(-c2nnc(SCc3ncc(-c4ccccc4)o3)o2)cc1	Sm TGR block 39.8µM, Pf growth 48h inconclusive
Cc1ccc(OCCn2c(=O)n(C)c3ccccc32)cc1	HCV inhibitor 11.2µM
Cn1c(SCC(=O)Nc2ncc(C(F)(F)F)cc2Cl)nnc1-c1ccc(Cl)cc1	none
Cc1c(Cl)cccc1NC(=O)CN1C(=O)CSc2ncccc21	Pf growth 96h inconclusive (no result: HCV inhibitor, HCMV inh, Pf growth 48h)
O=C1C2C(C(=O)N1/N=C/c1ccc([N+](=O)[O-])o1)C1C=CC2C12CC2 (configuration not stated)	Pf growth 96h inconclusive, Sm TGR block inconclusive, SARS PLpro yeast inconclusive, Pf growth 48h inconclusive
C/C(=N\NC(=O)c1cccc(N/N=C(\C)c2ccncc2)c1)c1ccncc1	Pf growth 96h 8.3µM, Pf growth 48h inconclusive
Cc1nc2c(c(=O)n1CCC1=CCCCC1)c1nc3ccccc3nc1n2/N=C/c1ccco1	Pf growth 96h 9.3µM, HCV inhibitor inconclusive, Sm TGR block 11µM, Pf growth 48h 10µM
CCOC(=O)Cc1csc(NC(=O)CCS(=O)(=O)Cc2ccccc2)n1	Sm TGR block 20µM
S=c1[nH]nc(-c2ccccc2Cl)n1/N=C/C=C/c1ccco1	Sm TGR block 20µM

Screening data: PubChem, National Center for Advancing Translational Sciences (NCATS)
